Data as given in PubChem BioAssay (NCATS).
For part of these data: Results with a measured potency or affinity are listed apart. The source made the active and inactive calls. How the calls were made is not given here.

Legend:
[1] = Ebola virus entry assay, green fluorescence channel
[2] = Ebola virus entry assay, blue channel fluorescence
[3] = Ebola virus entry assay, ratio channel
[4] = Ebola virus entry assay, green channel fluorescence
[5] = Ebola virus entry assay, reporter ratio channel; Channel type: primary
[6] = Ebola virus entry assay, blue channel (ratio component)

Measured: efficacy
Wherever efficacy is given: 0% is about no effect.

COc1cc(NS(=O)(=O)c2ccc(N)cc2)ncn1
inactive: [1] 14.9% | [2] | [3] | [4] | [5] | [6]

O=C(O)C(Cc1cc(I)c(O)c(I)c1)c1ccccc1 (stereo not given)
inactive: [1] -25.4% | [2] | [3] | [4] | [5] | [6]

CC1=CC(=O)c2ccccc2C1=O
inactive: [1] 12.6% | [2] | [3] | [4] | [5] | [6]

COc1ccnc2c1CCCCC2S(=O)c1nc2ccccc2[nH]1 (stereo not given)
inactive: [1] -22.9% | [2] | [3] | [4] | [5] | [6]

Nc1ccc(N)cc1
inactive: [1] 15.4% | [2] | [3] | [4] | [5] | [6]
